# Sampled rows, rich in hits. Any-hit rate of the full collection: about 1.4%.
# HTT promoter inh – inhibitors of huntingtin promoter activity; HEK293 HTT promoter firefly luciferase reporter, 24 h; AID 1508623; 48,000 compounds, 0.93% hits; Potency, µM (top dose mostly 57.5 µM), for the others: at the highest dose activity change, negative = inhibition, usual class: inhibitors; further: potency means the concentration at half of the fitted maximal effect; nearly all actives have a fitted effect of over 50% in size
#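 HEK293 luciferase promoter-reporter cells (2,500/well) plated 24 h, then compounds added at up to 57.5 uM final for 24 h at 37 °C. Firefly luminescence by Dual-Glo, normalized to vehicle (0%) and zero RLU (-100%).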
# PTAP-TSG101 blk – inhibitors of HIV-1 PTAP binding to human TSG101, validation | Fluorescence polarization, FITC-PTAP peptide/Tsg101, 20 min | Potency, µM (doses to about 115 µM), hits mostly inhibitors | 44,000 tested, under 10 active | AID 1347069; further: potency means the concentration at half of the fitted maximal effect; 0% is about no effect
#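 Fluorescence polarization binding of Tsg101 binding domain (10 uM final) to FITC-labeled PTAP-motif peptide (50 nM final) in HEPES pH 7.5/NaCl/Tween 20/EDTA/TCEP buffer; 20 min at r.t. Actives by curve class, <25 µM, efficacy <60% inhibition.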
# B2AR arrestin ag – agonists recruiting beta-arrestin to human beta2-adrenergic receptor; P07550; HTLA Tango cells, beta-arrestin recruitment, luciferase luminescence, 18 h; Potency, µM (titrated, usually from 46.1 µM), hits mostly activators; 44,000 tested, under 10 active; AID 1347077;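 further: potency means the concentration at half of the fitted maximal effect; 0% = DMSO and full agonism = EC100 isoproterenol or metaproterenol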
#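 First, Tango cells carrying beta2-AR and beta-arrestin fusions received compound up to 46 microM. After 18 hr at 37 degrees C, luciferase substrate was added for 15 minutes, then luminescence gave %Activity for curve fitting.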
# HTT-AS act – activates huntingtin-antisense promoter activity; HEK293 HTT-AS promoter firefly luciferase reporter, 24 h; response scale: percent change from vehicle, -100% = no light; Potency, µM (series often up to 57.5 µM), without a hit: at the highest dose activity change, positive = activation, most hits filed as activators; 48,000 compounds, 0.24% hits; further: potency means the concentration at half of the fitted maximal effect; nearly all actives have a fitted effect of over 55% in size
#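 Firefly luciferase signal from promoter-reporter HEK293 cells was scaled between vehicle (0%) and zero RLU (-100%). Compounds were tested at final concentrations of up to 57.5 uM over 24 h at 37 degrees C. PTC124 at 50 uM final served as control inhibitor.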
# GALK inhibitor – inhibitors of human galactokinase (GALK). recombinant GALK, Kinase-Glo ATP luminescence, 1 h. 44,000 tested, under 10 active. Potency, µM (top dose mostly 57.5 µM), for the others: at the top dose activity, negative = inhibition, actives largely listed as inhibitors. P51570;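 further: plate controls were full GALK reaction for no effect and reaction lacking GALK for full effect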
# Target sequence (P51570 whole entry, looked up): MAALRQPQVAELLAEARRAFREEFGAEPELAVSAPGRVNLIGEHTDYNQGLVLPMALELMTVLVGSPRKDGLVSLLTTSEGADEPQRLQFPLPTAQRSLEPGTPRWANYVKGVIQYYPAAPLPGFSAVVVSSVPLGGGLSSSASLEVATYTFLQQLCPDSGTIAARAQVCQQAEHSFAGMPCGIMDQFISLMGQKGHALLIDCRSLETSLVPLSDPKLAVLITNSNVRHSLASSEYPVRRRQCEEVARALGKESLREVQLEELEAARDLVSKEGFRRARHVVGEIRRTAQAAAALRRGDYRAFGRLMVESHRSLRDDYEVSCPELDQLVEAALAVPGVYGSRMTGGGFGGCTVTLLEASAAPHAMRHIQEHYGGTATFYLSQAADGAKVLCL
#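 Luminescent ATP-depletion readout (Kinase-Glo Plus, 10 min) after 1 h RT reaction of 5 nM GALK, 35 uM ATP, 100 uM galactose, pH 8.0 HEPES buffer. Decreased kinase activity scored as inhibition.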
# GALC G270D up – enhancers of human galactocerebrosidase G270D mutant activity in cells; P54803; 145M-Twi-hGALC-G270D cells (Twitcher mouse brain line with human GALC G270D), HMU-beta-Gal fluorescence, 48 h; Potency, µM (doses to about 57.5 µM), most hits filed as activators; 45,000 compounds, 0.1% hits; AID 1159614; further: potency means the concentration at half of the fitted maximal effect; 0% is about no effect; nearly all actives have a fitted effect of over 65% in size
#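 Mutant human GALC (G270D), stably expressed in a Twitcher mouse brain cell line lacking endogenous GALC, is measured in live-treated cells via 6-hexadecanoylamino-4-methylumbelliferyl-β-galactoside hydrolysis (0.1 mM final, pH 5.2) with fluorescent detection.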
# * = called active by the depositor; i = inactive; ? = inconclusive; · = not tested or not shown; [ ] = dose if it differs, or a comment. The call rests on the fitted dose curve; in most records, active means well fitted curve in the direction sought with a large enough effect; inconclusive means small, poorly fitted or top-dose-only effect, or another doubt; inactive means no such curve, though single readings can be large; an effect the other way counts as inactive or inconclusive.
SMILES,HTT promoter inh,PTAP-TSG101 blk,B2AR arrestin ag,HTT-AS act,GALK inhibitor,GALC G270D up
CC1CCN(c2nc3ccc(C(=O)NCc4ccc(Cl)cc4)cc3s2)CC1,0.25µM*,i,i,-79%,3%,i
O=C(CSc1nnc2[nH]c(=O)cc(-c3ccccc3)n12)Nc1cc(C(F)(F)F)ccc1Cl,36%,i,i,18µM*,-6%,i
CCn1c(-c2ccc(S(=O)(=O)N3CCOCC3)cc2)csc1=Nc1ccc(C)c(Cl)c1,-12%,i,i,-9%,-3%,i
Cc1ccc(Nc2nc3nonc3nc2Nc2cccc(C(F)(F)F)c2)cc1Cl,1.3µM*,i,i,-91%,-1%,i
Cc1ccccc1OCC(=O)Nc1ccccc1C(=O)OCc1cc(=O)n2ccsc2n1,8%,i,i,-13%,-1%,i
COc1cccc(NC(=O)/C(C#N)=C/c2ccc(-c3ccc(C)cc3)o2)c1,?,40µM*,i,-21%,2%,i
CCn1cc(C(=O)NCCCOC(C)C)c(=O)c2cc(S(=O)(=O)N3CCc4ccccc4C3)ccc21,-17%,i,i,-20%,7%,i
COc1ccccc1NC(=O)c1cc(S(=O)(=O)N(C)C2CCCCC2)ccc1F,?,i,i,-28%,-5%,i
CN(C)S(=O)(=O)c1ccc2c(c1)N(CC(=O)Nc1ccc(OC(F)(F)F)cc1)C(=O)CS2,?,i,i,-19%,-3%,i
Cc1cccc(N(CC(=O)Nc2cccc(Cl)c2C)S(C)(=O)=O)c1C,-26%,i,i,12%[11.5 µM],0%,i
Cc1ccc2nc(-c3ccc(NC(=O)c4ccc(S(C)(=O)=O)cc4)cc3)sc2c1,60%,i,i,?,1%,i
CCCS(=O)(=O)c1c(S(=O)(=O)CCC)c2cc(C(C)(C)C)ccn2c1C(=O)c1ccccc1,25µM*,i,i,-84%,-2%,i
Cc1ccccc1NC(=O)c1c(NC(=O)c2ccccc2)sc2c1CCC2,9%,i,i,15%,1%,i
Cc1ccccc1-c1noc(-c2ccc(N3CCN(c4ccccc4)CC3)c([N+](=O)[O-])c2)n1,-3%,i,i,-7%,2%,i
c1ccc(-c2cc3ncc4c(n3n2)-c2ccccc2OC4)cc1,67%,i,i,1.6µM*,7%,i
Cc1ccc(OCc2cc(=O)n3c4c(sc3n2)CCCC4)c(C)c1,0%,i,i,-5%,7%,?
COc1cc2c(cc1NC(=O)C(C)Oc1ccccc1)oc1ccccc12 (stereo unspecified),32%,i,i,4µM*,2%,i
Cc1cccc(NC(=O)c2c(Br)sc3c2CCCC3)c1,-28%,i,i,-24%,-5%,i
Cc1c(-c2ccccc2)c(=O)oc2c(CN3CCN(C)CC3)c(O)ccc12,-13%,i,i,-17%,1%,4.5µM*
Cc1cc2nc(-c3cccc(NC(=O)COc4ccc(Cl)c(C)c4)c3)oc2cc1C,41%,i,i,?,8%,i
CC(C)(C)c1ccc(C(=O)NCC(c2cccs2)S(=O)(=O)c2ccc(F)cc2)cc1 (stereo unspecified),20µM*,i,i,-58%,2%,i
O=C(COc1ccc(Br)cc1Cl)Nc1ncn[nH]1,72%,i,i,8.9µM*,8%,i
Cn1ccc2c(OCC(=O)Nc3ccc(OC(F)(F)F)cc3)cccc2c1=O,20µM*,i,i,-76%,-3%,i
COc1ccc(Cn2c(CCC(=O)Nc3ccc(C)cc3C)nc3cccnc32)cc1,-22%,i,i,-14%,9%,i
COc1ccc(C(=O)NCC(c2cccnc2)N2CCN(c3ccccc3OC)CC2)cc1 (stereo unspecified),?,i,i,-53%,2%,i
SMILES,HTT promoter inh,PTAP-TSG101 blk,B2AR arrestin ag,HTT-AS act,GALK inhibitor,GALC G270D up
O=C(CSc1nc(-c2ccccc2)no1)N1CCN(c2ccccc2F)CC1,8%,i,i,-9%,2%,i
CCc1ccc(OCC(=O)NCc2nc(-c3cccc(C)c3)no2)c(Br)c1,-15%,i,i,-18%,1%,i
CSc1ccc(CNC(=O)c2cc3c(=O)n(Cc4ccco4)ccc3nc2C)cc1,·,i,i,·,1%,·
Cc1cccc(NC(=O)c2c(NC(=O)C(F)(F)F)sc3c2CCCCC3)c1,2µM*,i,i,-92%,-13%,i
CC1CCN(c2nc3ccc(C(=O)NCc4ccccc4Cl)cc3s2)CC1,0.28µM*,i,i,-81%,-1%,i
Cc1cc2nc(-c3cccc(NC(=O)COc4ccc(C(C)C)cc4)c3)oc2cc1C,74%,i,i,1µM*,8%,i
CCOC(=O)C1CCN(C(=O)Cn2nc(CC)n3c(cc4sccc43)c2=O)CC1,2.8µM*,i,i,-78%,11%,i
Cc1c(-c2ccccc2)n(-c2ccccc2O)c2nc3c(c(=O)n(C)c(=O)n3C)n12,?,i,i,-44%,1%,i
Cc1ccc(CCNC(=O)c2ccc3nc(N4CCC(C)CC4)sc3c2)cc1,0.35µM*,i,i,-73%,-1%,i
COc1ccc(CNc2oc(-c3ccc(COc4ccc(Cl)cc4)o3)nc2C#N)cc1,22µM*,i,i,-60%,2%,i
O=C(NCCc1ccccc1)c1ccc2nc(N3CCCCC3)sc2c1,?,i,i,-43%,0%,i
Cc1ccccc1C(=O)Nc1sc2c(c1C(=O)O)CCC(C(C)(C)C)C2 (stereo unspecified),2.8µM*,i,i,-37%,-5%,i
COc1ccccc1N1CCN(C(CNC(=O)C(=O)NCCc2ccccc2)c2cccnc2)CC1 (stereo unspecified),7.1µM*,i,i,-57%,?,i
CCOC(=O)c1ccc(NC(=O)CC2Nc3cc(C)c(C)cc3NC2=O)cc1 (stereo unspecified),8.9µM*,i,i,-90%,0%,i
CC1(c2ccc(Cl)cc2)CC(C)(C)N(C(=O)c2ccccc2)c2ccccc21 (stereo unspecified),25µM*,i,i,-40%,3%,i
COCCNc1ccc(-c2nc(-c3ccco3)no2)cc1[N+](=O)[O-],40%,i,i,?,-9%,i

# Source: PubChem
